# From PubChem BioAssay (NCATS)
# Inconclusive results are not listed. A call without a number means that no potency is given here. A number with no mark means an inactive call. Activity calls are given as the source filed them. Calls follow the shape of the dose curve; as a rule, active = well fitted curve in the direction sought with a large enough effect; inconclusive = small, poorly fitted or top-dose-only effect, or another doubt; inactive = no such curve, though single readings can be large; an effect the other way counts as inactive or inconclusive.
# Experiments:
# [1] = molecular target: Aldehyde dehydrogenase, mitochondrial (Homo sapiens) (UniProt P05091); assay: qHTS for Inhibitors of the Aldehyde Dehydrogenase Family (ALDH2) Primary screen (AID 2061308); also: nearly all actives have a fitted effect of over 55% in size
# [2] = molecular target: Retinaldehyde dehydrogenase 3 (Homo sapiens) (UniProt P47895); assay: qHTS for Inhibitors of the Aldehyde Dehydrogenase Family (ALDH1A3) Primary screen (AID 2061315)
SMILES,Potency [1],Potency [2],"activity change, negative = inhibition [1]","activity change, negative = inhibition [2]"
Cc1cc2c(s1)c1cnn(Cc3cc(F)cc(F)c3F)c(=O)c1n2C,inactive,inactive,,
O=S(=O)(c1cccc(-c2n[nH]c(=S)n2-c2ccccc2)c1)N1CCCC1,inactive,inactive,,
COc1ccc(C2Nc3ccccc3C(=O)N2Cc2ccco2)cc1 (configuration not stated),inactive,inactive,,
O=C(Nc1ccc(-c2nc3ccccc3[nH]2)cc1)c1ccc2ncccc2c1,inactive,inactive,,
COc1cccc(N2C(=O)c3ccccc3C2=O)c1,inactive,inactive,,
COc1ccc2nc(-c3ccc(N(C)C)cc3)sc2c1,inactive,inactive,,
CNc1nnc(-c2cccc3ccccc23)s1,inactive,inactive,,
Cc1ccc(NC(=O)c2ccc3c(c2)CCC(=O)N3)cc1C,inactive,inactive,,
O=C(O)c1cccc2c1C(=O)N(c1ccccc1)C2,inactive,inactive,,
COc1cccc(C2c3c(ncn(-c4ccc(F)cc4)c3=N)Oc3ccc4ccccc4c32)c1 (configuration not stated),inactive,inactive,,
CCOC(=O)c1ccc(-c2ccc3ncnc(NCCc4cnc[nH]4)c3c2)o1,inactive,inactive,,
CN(Cc1cccs1)c1ncnc2ccc(-c3ccc4cn(C)nc4c3)cc12,inactive,inactive,,
CS(=O)(=O)c1ccc(C(=O)OCC(=O)N2CCC(Cc3ccccc3)CC2)cc1[N+](=O)[O-],inactive,inactive,,
Fc1ccc(Nc2nc(-c3ccncc3F)nc3ccccc23)cc1F,inactive,inactive,,
Cc1cc(C)nc(NC(=S)N2CCN(c3cccc(Cl)c3Cl)CC2)c1,inactive,inactive,,
COc1cccc(Cn2ncc3c4sc(SC)cc4n(C)c3c2=O)c1,inactive,inactive,,
O=C(CNC(=O)c1ccc(Cl)cc1Cl)OC(C(=O)Nc1cc(C(F)(F)F)ccc1Cl)c1ccccc1 (configuration not stated),inactive,inactive,,
c1cncc(CNc2ncnc3ccc(-c4ccc5c(c4)OCO5)cc23)c1,inactive,inactive,,
Cc1cnc(-c2ccccc2C(C)C)nc1NCc1ccc(-c2nn[nH]n2)cc1,inactive,inactive,,
O=C(Cn1nc(-c2ccc3c(c2)OCO3)ccc1=O)NCCc1ccccc1,inactive,inactive,,
CC(=O)O[C@@H]1C=C2[C@H](CC[C@@]3(C)[C@@]2(O)CC[C@H]2Cc4c([nH]c5ccccc45)[C@@]23C)O[C@@H]1C(C)(C)O,inactive,inactive,,

SMILES,Potency [1],Potency [2],"activity change, negative = inhibition [1]","activity change, negative = inhibition [2]"
O=C1c2ccccc2C(=O)N1c1ccncc1,inactive,inactive,,
COCCN(CCOC)c1nc(C)nc2c1nc(-c1ccccc1)n2CCN(C)C,inactive,inactive,,
CC(C)c1ccccc1-c1ncc(F)c(NCC2CCN(c3cccnc3)CC2)n1,inactive,inactive,,
Brc1ccc(-c2csc(N3CCOCC3)n2)cc1,inactive,inactive,,
O=C(OCC#CCSc1nnc(-c2cccc3ccccc23)o1)c1ccc(Cl)cc1,inactive,inactive,,
Cc1nc(NCc2ccccc2)c2nc(-c3ccccc3)n(CCN3CCCCC3)c2n1,inactive,inactive,,
CCOc1ccc(CCNC(=O)Cc2ccccc2)cc1OCC,inactive,inactive,,
O=C(c1ccc2c(c1)ncn2-c1ccc(C(F)(F)F)cc1)N1CCCCC1,inactive,inactive,,
CC/C(C)=C/C(=O)OC1C(OC2(C)CCC3C(C4C(C)CCC42)C3(C)C)OC(C)C(O)C1O (configuration not stated),inactive,inactive,,
Cc1cnc(-c2ccccc2C(C)C)nc1NCc1ccc(C2CCCNC2)cc1 (configuration not stated),inactive,inactive,,
CC1=C(C(=O)Nc2nnc(-c3ccccc3)s2)C(c2nn(C)cc2Cl)N=C(Nc2nc3ccccc3o2)N1 (configuration not stated),inactive,inactive,,
CC1(C)CC[C@]2(C(=O)O)CC[C@]3(C)C(=CCC4[C@@]5(C)CC[C@H](O[C@@H]6O[C@H](C(=O)O)[C@@H](O)[C@H](O[C@@H]7O[C@H](CO)[C@H](O)[C@H](O)[C@H]7O)[C@H]6O[C@@H]6O[C@H](CO)[C@@H](O)[C@H](O)[C@H]6O)C(C)(C)C5CC[C@]43C)[C@@H]2C1 (some centres not stated),,,-3.97% [at 11.2 µM],11.9% [at 11.2 µM]
CC(C)c1nc(Nc2nc3ccccc3o2)nc2c1CCCC2,inactive,inactive,,
Oc1cc(-c2ccncc2)cc2cccnc12,inactive,inactive,,
O=C(O)c1ccc(-c2nn3c(=O)cc(N4CCNCC4)nc3s2)cc1,inactive,inactive,,
O=C(NC1CCCc2c1cnn2-c1ccc(F)cc1F)C1CC1 (configuration not stated),inactive,inactive,,
COc1ccc(C(=O)Nc2ccc(-c3nc4ccccc4[nH]3)cc2)cc1OC,inactive,inactive,,
N#Cc1cccc(-c2csc(N3CCC(C(N)=O)CC3)n2)c1,inactive,inactive,,
Cc1cc2c(s1)c1cnn(Cc3cc(F)ccc3C)c(=O)c1n2C,inactive,inactive,,
CCN1CCCC1Cn1c(-c2ccccc2)nc2c(N(CCOC)CCOC)nc(C)nc21 (configuration not stated),inactive,inactive,,
